GoLoco inh red: inhibitors of human Gai1-RGS12 GoLoco interaction (red fluorophore); hit rate 0.44% among 230,000; Potency, µM (top dose mostly 61.6 µM), for the others: at the top dose activity, negative = inhibition, usual class: inhibitors; Gai1:RGS12 GoLoco peptide FP, rhodamine, 10 min; P63096; AID 880; active = well fitted inhibition curve with a large enough effect, not every such curve was filed as active; inactive = no such curve, though single readings can be large or run the other way; also: potency is read from the fitted curve at half-maximal effect; % is scaled to controls: 0 for no effect and ±100 for the full control effect; nearly all actives have a fitted effect of over 30% in size
Menin-MLL TR inh: displaces Texas Red mutant MLL peptide from human menin; Menin + Texas Red MLL mutant peptide, fluorescence polarization; Potency, µM (doses to about 61.6 µM), inactives show at the top dose FP activity change, negative = inhibition, hits mostly inhibitors; hit rate 0.23% among 270,000; active = well fitted inhibition curve with a large enough effect in the polarisation, with a control signal flat, not every such curve was filed as active; inconclusive = small, poorly fitted or top-dose-only effect, or effect the other way, or a change in a side signal; inactive = no such curve, though single readings can be large or run the other way; the % refers to the polarisation; also: potency is read from the fitted curve at half-maximal effect; % of control where 0% means no effect
CXXC DNA block: MLL CXXC-DNA interaction inhibition; hit rate 0.037% among 290,000; Potency, µM (series often up to 115 µM), without a hit: at the highest dose activity change, negative = inhibition, actives largely listed as inhibitors; MLL-CXXC / FITC-HOXA9 DNA fluorescence polarization; AID 2662; active = well fitted inhibition curve with a large enough effect in the polarisation, with a control signal flat, not every such curve was filed as active; inconclusive = small, poorly fitted or top-dose-only effect, or effect the other way, or a change in a side signal; inactive = no such curve, though single readings can be large or run the other way; the % refers to the polarisation; also: potency is read from the fitted curve at half-maximal effect
Target sequence (Q03164 whole entry, looked up): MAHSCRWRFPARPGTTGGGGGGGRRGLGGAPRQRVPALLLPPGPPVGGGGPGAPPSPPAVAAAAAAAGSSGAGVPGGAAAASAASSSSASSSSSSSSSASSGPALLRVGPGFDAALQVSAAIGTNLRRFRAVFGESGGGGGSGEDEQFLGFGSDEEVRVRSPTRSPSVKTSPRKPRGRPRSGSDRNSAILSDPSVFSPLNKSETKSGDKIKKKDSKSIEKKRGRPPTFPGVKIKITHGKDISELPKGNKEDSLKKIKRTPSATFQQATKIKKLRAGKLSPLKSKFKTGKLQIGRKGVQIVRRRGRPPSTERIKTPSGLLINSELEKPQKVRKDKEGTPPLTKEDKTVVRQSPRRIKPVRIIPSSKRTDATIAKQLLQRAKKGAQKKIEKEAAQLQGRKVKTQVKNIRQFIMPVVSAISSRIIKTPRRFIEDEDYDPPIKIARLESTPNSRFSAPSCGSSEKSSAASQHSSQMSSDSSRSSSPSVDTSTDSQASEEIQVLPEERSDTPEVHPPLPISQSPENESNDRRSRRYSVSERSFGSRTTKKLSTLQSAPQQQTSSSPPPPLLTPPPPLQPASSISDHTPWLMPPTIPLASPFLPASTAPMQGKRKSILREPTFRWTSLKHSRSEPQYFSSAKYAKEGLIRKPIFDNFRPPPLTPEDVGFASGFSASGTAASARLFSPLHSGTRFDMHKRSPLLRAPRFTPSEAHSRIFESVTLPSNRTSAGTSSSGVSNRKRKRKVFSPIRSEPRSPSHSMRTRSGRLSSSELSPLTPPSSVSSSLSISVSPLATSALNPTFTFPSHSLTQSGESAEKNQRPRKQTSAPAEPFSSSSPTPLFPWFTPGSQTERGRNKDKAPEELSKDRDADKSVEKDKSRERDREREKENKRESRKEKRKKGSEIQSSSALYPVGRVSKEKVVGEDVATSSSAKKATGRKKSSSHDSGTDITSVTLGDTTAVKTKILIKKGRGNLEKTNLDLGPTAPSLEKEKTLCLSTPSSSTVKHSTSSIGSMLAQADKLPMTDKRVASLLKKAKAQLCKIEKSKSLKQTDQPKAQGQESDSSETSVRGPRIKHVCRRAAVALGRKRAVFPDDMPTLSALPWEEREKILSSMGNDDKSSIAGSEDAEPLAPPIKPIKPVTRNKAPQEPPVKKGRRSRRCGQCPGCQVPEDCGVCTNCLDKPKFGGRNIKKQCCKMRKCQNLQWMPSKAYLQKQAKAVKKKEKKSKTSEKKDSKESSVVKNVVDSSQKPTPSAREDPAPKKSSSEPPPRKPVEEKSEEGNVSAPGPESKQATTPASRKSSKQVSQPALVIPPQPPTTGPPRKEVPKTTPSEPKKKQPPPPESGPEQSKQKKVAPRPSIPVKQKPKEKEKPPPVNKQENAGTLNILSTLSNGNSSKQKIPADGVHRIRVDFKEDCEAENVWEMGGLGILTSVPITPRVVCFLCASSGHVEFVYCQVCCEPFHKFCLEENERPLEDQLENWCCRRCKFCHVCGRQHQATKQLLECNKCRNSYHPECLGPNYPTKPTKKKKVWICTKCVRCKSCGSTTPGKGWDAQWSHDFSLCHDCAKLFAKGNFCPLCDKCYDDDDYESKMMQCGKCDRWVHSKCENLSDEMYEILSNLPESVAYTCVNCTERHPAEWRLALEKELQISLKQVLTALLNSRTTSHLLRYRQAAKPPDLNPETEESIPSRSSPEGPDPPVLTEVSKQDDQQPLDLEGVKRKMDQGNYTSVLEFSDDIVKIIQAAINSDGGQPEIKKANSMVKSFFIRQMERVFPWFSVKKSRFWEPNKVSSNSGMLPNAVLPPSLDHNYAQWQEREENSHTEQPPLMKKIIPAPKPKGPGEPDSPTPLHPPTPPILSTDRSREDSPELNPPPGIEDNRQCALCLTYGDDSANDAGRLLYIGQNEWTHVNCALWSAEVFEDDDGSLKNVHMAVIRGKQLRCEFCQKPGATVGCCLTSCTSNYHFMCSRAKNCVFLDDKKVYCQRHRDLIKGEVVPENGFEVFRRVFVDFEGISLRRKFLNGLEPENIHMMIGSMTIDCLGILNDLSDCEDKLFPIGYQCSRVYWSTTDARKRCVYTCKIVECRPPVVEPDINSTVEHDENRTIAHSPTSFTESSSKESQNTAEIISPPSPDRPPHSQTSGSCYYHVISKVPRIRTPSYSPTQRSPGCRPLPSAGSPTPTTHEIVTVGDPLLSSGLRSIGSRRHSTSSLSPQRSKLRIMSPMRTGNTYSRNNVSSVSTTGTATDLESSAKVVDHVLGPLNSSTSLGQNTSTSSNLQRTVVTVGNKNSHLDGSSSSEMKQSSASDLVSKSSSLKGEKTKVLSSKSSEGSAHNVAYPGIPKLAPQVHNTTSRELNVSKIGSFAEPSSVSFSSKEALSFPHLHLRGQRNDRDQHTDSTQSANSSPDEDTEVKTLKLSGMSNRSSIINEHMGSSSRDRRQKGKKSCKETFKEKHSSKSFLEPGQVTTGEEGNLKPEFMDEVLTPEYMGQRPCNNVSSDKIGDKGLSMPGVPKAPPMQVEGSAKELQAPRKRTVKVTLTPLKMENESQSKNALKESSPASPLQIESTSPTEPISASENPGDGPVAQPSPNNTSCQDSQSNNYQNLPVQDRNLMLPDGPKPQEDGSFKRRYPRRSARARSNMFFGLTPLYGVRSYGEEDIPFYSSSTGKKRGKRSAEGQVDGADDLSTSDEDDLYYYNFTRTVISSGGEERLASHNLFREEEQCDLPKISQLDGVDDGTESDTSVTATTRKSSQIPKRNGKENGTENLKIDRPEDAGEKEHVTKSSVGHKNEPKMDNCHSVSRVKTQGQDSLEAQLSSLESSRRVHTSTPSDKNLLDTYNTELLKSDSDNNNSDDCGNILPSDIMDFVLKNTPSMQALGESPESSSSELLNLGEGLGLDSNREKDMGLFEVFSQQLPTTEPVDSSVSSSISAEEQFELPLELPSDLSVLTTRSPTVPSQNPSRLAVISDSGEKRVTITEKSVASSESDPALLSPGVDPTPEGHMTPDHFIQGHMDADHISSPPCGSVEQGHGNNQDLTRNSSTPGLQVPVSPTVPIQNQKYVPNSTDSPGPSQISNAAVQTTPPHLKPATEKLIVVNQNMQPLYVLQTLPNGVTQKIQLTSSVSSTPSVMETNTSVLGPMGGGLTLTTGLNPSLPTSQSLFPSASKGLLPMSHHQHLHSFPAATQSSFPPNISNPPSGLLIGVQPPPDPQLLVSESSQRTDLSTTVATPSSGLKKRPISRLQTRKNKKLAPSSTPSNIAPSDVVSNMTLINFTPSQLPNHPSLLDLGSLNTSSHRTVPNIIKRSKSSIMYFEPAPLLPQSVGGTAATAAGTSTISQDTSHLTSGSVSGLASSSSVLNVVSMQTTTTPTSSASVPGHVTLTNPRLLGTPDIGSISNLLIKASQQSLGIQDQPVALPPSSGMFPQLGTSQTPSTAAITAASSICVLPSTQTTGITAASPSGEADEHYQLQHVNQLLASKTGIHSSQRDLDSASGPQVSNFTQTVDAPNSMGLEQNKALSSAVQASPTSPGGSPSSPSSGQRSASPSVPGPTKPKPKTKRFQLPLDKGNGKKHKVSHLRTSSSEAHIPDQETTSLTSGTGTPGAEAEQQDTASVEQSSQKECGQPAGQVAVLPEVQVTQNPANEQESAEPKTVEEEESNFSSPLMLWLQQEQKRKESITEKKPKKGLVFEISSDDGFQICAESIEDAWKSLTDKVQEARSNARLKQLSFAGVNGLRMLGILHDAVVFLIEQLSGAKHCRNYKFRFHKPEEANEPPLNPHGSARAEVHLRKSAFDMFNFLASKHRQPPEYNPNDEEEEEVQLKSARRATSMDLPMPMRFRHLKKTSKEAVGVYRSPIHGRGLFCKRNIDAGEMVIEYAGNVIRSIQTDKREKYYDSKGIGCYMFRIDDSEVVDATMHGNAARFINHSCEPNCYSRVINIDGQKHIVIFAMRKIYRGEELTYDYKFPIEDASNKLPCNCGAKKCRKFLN
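Fluorescence polarization: 7 uM MLL-CXXC (stock) preincubated 5 min with compounds, then 50 nM fluorescein-HOX-A9 DNA (stock) added; 30 min ambient. Buffer 50 mM Tris-HCl pH 7.5, 50 mM NaCl, 1 mM DTT, 0.05% BSA.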
TR SRC2 fluor cs: Texas Red fluorescence interference in TRb-SRC2 counter-screen. TRb/SRC2 Texas Red total fluorescence interference. Potency, µM (titrated, usually from 106 µM), for inactives: top-dose fluorescence change, negative = quenching. hit rate 0.29% among 280,000; active = well fitted curve in either direction with a large enough effect; inconclusive = small, poorly fitted or top-dose-only effect; also: potency is read from the fitted curve at half-maximal effect; % is scaled to controls: 0 for no effect and ±100 for the full control effect
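Flags fluorescent or light-absorbing compounds by total fluorescence, S + 2P, at 555 nm excitation and 632 nm emission. Mixture: 20 nM Texas Red SRC2 peptide, 0.6 uM human TRb LBD, 1 uM T3, 5% DMSO; compound exposure 5 h at ambient temperature.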
Menin-MLL FL inh: inhibitors of human menin-MLL interaction, wild-type MLL peptide; FP activity change, % at 61.4 µM; 290,000 tested, under 10 active; Fluorescence polarization, fluorescein-MLL peptide displacement from menin; active = well fitted curve in the direction sought with a large enough effect in the polarisation, not every such curve was filed as active; inconclusive = small, poorly fitted or top-dose-only effect, or effect the other way, or a change in a side signal; inactive = no such curve, though single readings can be large or run the other way; the % refers to the polarisation; also: % of control where 0% means no effect
TRb-SRC2 inh: disrupts binding of human TR beta to SRC2; P10828; TRbeta-SRC2 peptide binding, fluorescence polarization; receptor liganded with 1 µM T3; hit rate 0.065% among 280,000; AID 1469; Potency, µM (top dose mostly 106 µM), inactives show top-dose activity change, negative = inhibition, usual class: inhibitors;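 also: potency is read from the fitted curve at half-maximal effect; plate controls were bound peptide for no effect and peptide without receptor for full effect; nearly all actives have a fitted effect of over 50% in size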
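Human TRb ligand-binding domain (0.6 uM) is mixed with 20 nM Texas Red SRC2 peptide and 1 uM T3; after compound addition and 5 hr at ambient temperature, polarization is measured and normalized to unbound and bound controls.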
MLL CXXC Fl: disrupts human MLL CXXC domain binding to DNA. MLL CXXC-DNA binding, fluorescein FP. AID 624160. shares compounds with CXXC DNA block. Potency, µM (highest dose often 345 µM), inactives show top-dose activity change, negative = inhibition, actives largely listed as inhibitors. hit rate 70% among 200; also: potency is read from the fitted curve at half-maximal effect; nearly all actives have a fitted effect of over 80% in size
MLL CXXC TxRed: inhibitors of human MLL CXXC domain-DNA interaction, Texas Red format; shares compounds with CXXC DNA block; hit rate 40% among 200; MLL CXXC-DNA binding, Texas Red fluorescence polarization; Potency, µM (series often up to 345 µM), for the others: at the top dose activity change, negative = inhibition, actives largely listed as inhibitors; also: potency is read from the fitted curve at half-maximal effect; % is scaled to controls: 0 for no effect and ±100 for the full control effect; nearly all actives have a fitted effect of over 75% in size
MLL CXXC TRF: inhibitors of human MLL CXXC domain-DNA interaction, HTRF format | shares compounds with CXXC DNA block | Potency, µM (doses to about 172 µM), without a hit: at the highest dose activity change, negative = inhibition, usual class: inhibitors | MLL CXXC-DNA binding, HTRF, biochemical | hit rate 30% among 210; also: % is scaled to controls: 0 for no effect and ±100 for the full control effect; nearly all actives have a fitted effect of over 80% in size
* hit, by the source's call; ? = inconclusive; . = no result given; ! = repeats disagree; [ ] = another dose, or the depositor's remark. In the library only some 0.5% were active in any assay of this set; here they are far more common. Unless noted, calls follow the shape of the dose curve; as a rule, active = well fitted curve in the direction sought with a large enough effect; inconclusive = small, poorly fitted or top-dose-only effect, or another doubt; inactive = no such curve, though single readings can be large; an effect the other way counts as inactive or inconclusive.

SMILES	GoLoco inh red	Menin-MLL TR inh	CXXC DNA block	TR SRC2 fluor cs	Menin-MLL FL inh	TRb-SRC2 inh	MLL CXXC Fl	MLL CXXC TxRed	MLL CXXC TRF
CC(C)N1C(=O)/C(=C/C=C/c2ccco2)C(=O)N(Cc2ccco2)C1=O	173.9%	29.6%	-6.8%	-7.3%	?	19.5%	.	.	.
O=Cc1cccc(Oc2ccccc2)c1	.	.	.	-4.7%[201 µM]	.	5.1%[201 µM]	.	.	.
CCC[N+]12CCC(CC1)C(=C(c1ccccc1)c1ccccc1)C2	6.7%	4.4%	0.8%	-3.5%	-10.4	-12.1%	.	.	.
CC1(C)C(C(=O)OC(C#N)c2cccc(Oc3ccccc3)c2)C1(C)C (configuration not stated)	.	.	.	-1.3%[201 µM]	.	-0.4%[201 µM]	.	.	.
CC(C)=C[C@@H]1[C@@H](C(=O)OCN2C(=O)C3=C(CCCC3)C2=O)C1(C)C	.	.	.	-2.1%[201 µM]	.	4.9%[201 µM]	.	.	.
O=C(O)c1cc[c]([Hg][Cl])cc1	1.26µM*	-3.2%	-2.4%	-4.6%	2.4	1.9%	.	.	.
COC(=O)Cn1cc(/C=C2\C(=O)NC(=O)N(c3ccc(OC)cc3)C2=O)c2ccccc21	.	-28.1%	?	.	?	.	.	.	.
CCOP(=O)(OCC)SCSP(=S)(OCC)OCC	.	.	.	-2.0%[201 µM]	.	-0.4%[201 µM]	.	.	.
COc1ccc(N=C2SCCCN2C)cc1	7.94µM*	-7.8%	0.2%	1.4%	1.9	-7.6%	.	.	.
CCn1nc(-c2cccs2)nc2c(=O)n(C)c(=O)nc1-2	6.0%	?	?	-6.2%	-11.1	?	?	?	47.1%
CC(C)[C@H](C(=O)O[C@H](C#N)c1cccc(Oc2ccccc2)c1)c1ccc(Cl)cc1	.	.	.	1.1%[201 µM]	.	0.9%[201 µM]	.	.	.
CCOP(=S)(OCC)Oc1cnc2ccccc2n1	.	.	.	1.8%[201 µM]	.	4.3%[201 µM]	.	.	.
CSC(=O)c1c(C(F)F)nc(C(F)(F)F)c(C(=O)SC)c1CC(C)C	.	.	.	1.2%[201 µM]	.	1.0%[201 µM]	.	.	.
CN1C(=O)C(=Cc2ccccc2OCc2ccc(C(=O)O)cc2)C(=O)N(C)C1=O	-27.7%	17.4%	20µM*	0.8%	-3.0	-3.9%	?	142µM*	61.1µM*
O=C1NC(=O)N(c2ccc3c(c2)OCO3)C(=O)/C1=C\c1ccc(-c2ccccc2C(=O)O)o1	40.7%	.	14.1µM*	-0.3%	23.5	-2.9%	14.2µM*	44.8µM*	19.3µM*
CN/C(=N\[N+](=O)[O-])NCc1cnc(Cl)s1	.	.	.	1.4%[201 µM]	.	4.1%[201 µM]	.	.	.
NC1=NC([S][Hg][c]2ccc(N)cc2)c2ncn([C@@H]3O[C@H](CO)[C@@H](O)[C@@H]3O)c2N1 (some centres not stated)	0.501µM*	.	.	.	.	.	.	.	.
O=C(O)Cn1cc(/C=C2\C(=O)NC(=O)N(c3ccc(F)cc3)C2=O)c2ccccc21	.	36.3%	?	.	?	.	?	89.5µM*	?
CCOC(=O)C1CCCN(c2ccc([N+](=O)[O-])c3nonc23)C1 (configuration not stated)	15.8µM*	?	?	50.1µM*[fluorescent]	?	?	.	.	.
CC(=O)NC1N=C(C)N(c2ccccc2)C1=O (configuration not stated)	-53.5%	-5.2%	1.5%	1.3%	-29.2	31.6µM*	.	.	.
O=C1NC(=O)N(c2ccccc2)C(=O)/C1=C/c1ccc(Sc2ccccc2)o1	45.9%	?	2.7%	22.0%	?	?	.	.	.
CCOP(=O)(OCC)O/C(=C/Cl)c1ccc(Cl)cc1Cl	.	-12.1%	63.1µM*	-0.3%	?	3.4%	159µM*	-0.3%	-5.7%
COC(=O)C(C)Oc1ccc(Oc2ccc(Cl)cc2Cl)cc1 (configuration not stated)	.	.	.	1.8%[201 µM]	.	2.9%[201 µM]	.	.	.
CC(C)[N+](C)(CCC(C(N)=O)(c1ccccc1)c1ccccc1)C(C)C	5.01µM*!	4.4%	-0.6%	1.1%	0.2	0.0%	.	.	.
Cc1cc(/C=C2\C(=O)NC(=O)N(c3ccc(Br)cc3)C2=O)c(C)n1-c1cc(C(=O)O)cc(C(=O)O)c1	.	20.6%	7.94µM*	.	23.8	.	17.9µM*	40µM*	38.5µM*
CCC(=O)OC1CCC2C3CCC4=CC(=O)CC[C@@]4(C)C3CC[C@]12C (some centres not stated)	14.1µM*	-3.7%	.	0.0%	0.4	5.0%	.	.	.
O=C1NC(=O)N(c2ccc3c(c2)OCO3)C(=O)/C1=C/c1ccc(N2CCCCC2)o1	45.6%	-7.4%	?	3.1%	?	-1.0%	.	.	.
